In general, inhibition refers to the change of the read-out against control, counted positive when it falls.

Results on five molecules are retold here after ChEMBL document CHEMBL1961873, “Compounds: GSK PKIS; Assays: Nanosyn kinase panel” (2012).

Test [1] addresses Serine/threonine-protein kinase pim-2 (Homo sapiens) (UniProt Q9P1W9). The following applies: at 1 µM.
The target in test [2] is Serine/threonine-protein kinase pim-3 (Homo sapiens) (UniProt Q86V86). As to conditions: at 0.1 µM.
Test [3] shares this target. As to conditions: at 1 µM.
Test [4] has as its target T1, MAP kinase-activated protein kinase 5 (Homo sapiens) (UniProt Q8IW41).
T1 sequence (whole entry): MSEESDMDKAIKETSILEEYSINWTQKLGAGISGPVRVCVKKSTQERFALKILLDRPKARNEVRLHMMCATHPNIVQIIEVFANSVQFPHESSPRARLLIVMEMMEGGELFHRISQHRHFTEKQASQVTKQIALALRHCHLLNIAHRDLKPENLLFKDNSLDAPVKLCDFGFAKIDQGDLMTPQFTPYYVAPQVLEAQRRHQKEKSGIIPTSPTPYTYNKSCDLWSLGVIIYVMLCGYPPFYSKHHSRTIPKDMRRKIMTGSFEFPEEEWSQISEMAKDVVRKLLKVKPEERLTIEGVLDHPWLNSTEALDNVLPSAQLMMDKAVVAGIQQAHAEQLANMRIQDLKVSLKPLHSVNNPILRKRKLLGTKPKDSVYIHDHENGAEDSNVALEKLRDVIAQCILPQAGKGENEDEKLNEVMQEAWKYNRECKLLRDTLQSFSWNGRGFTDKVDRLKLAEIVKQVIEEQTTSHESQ
As to conditions: at 0.1 µM.

The target in test [5] is T1, MAP kinase-activated protein kinase 5 (Homo sapiens). As to conditions: at 1 µM.
For test [6], the target named is Serine/threonine-protein kinase SIK1 (Homo sapiens) (UniProt P57059). The following applies: at 0.1 µM.
Serine/threonine-protein kinase SIK1 (Homo sapiens), sequence (P57059 whole entry): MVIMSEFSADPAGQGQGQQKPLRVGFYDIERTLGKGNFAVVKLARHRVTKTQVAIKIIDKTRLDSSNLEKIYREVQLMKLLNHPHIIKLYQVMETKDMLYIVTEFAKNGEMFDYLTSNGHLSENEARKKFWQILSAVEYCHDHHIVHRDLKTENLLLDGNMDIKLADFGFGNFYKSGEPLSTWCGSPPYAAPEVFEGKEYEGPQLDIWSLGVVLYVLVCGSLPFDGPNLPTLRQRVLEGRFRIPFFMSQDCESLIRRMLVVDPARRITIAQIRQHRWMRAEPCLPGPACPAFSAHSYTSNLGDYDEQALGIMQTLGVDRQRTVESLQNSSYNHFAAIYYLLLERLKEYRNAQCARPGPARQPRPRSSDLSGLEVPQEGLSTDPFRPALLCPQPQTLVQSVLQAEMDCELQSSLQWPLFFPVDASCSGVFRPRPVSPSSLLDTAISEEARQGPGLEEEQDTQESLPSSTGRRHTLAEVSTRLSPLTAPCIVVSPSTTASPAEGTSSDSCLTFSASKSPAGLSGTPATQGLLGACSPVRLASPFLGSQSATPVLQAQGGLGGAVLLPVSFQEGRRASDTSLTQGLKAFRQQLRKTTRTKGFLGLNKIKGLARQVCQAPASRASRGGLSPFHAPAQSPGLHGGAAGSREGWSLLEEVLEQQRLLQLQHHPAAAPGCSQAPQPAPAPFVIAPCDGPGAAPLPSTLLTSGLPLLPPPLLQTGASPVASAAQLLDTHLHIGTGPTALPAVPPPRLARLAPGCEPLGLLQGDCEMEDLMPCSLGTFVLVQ
Test [7] shares this target. As to conditions: at 1 µM.
Test [8] has as its target Serine/threonine-protein kinase SIK2 (Homo sapiens) (UniProt Q9H0K1). The following applies: at 0.1 µM.
The target is the same in test [9]. The following applies: at 1 µM.
For test [10], the target named is T2, Serine/threonine-protein kinase TBK1 (Homo sapiens) (UniProt Q9UHD2).
T2 sequence (whole entry): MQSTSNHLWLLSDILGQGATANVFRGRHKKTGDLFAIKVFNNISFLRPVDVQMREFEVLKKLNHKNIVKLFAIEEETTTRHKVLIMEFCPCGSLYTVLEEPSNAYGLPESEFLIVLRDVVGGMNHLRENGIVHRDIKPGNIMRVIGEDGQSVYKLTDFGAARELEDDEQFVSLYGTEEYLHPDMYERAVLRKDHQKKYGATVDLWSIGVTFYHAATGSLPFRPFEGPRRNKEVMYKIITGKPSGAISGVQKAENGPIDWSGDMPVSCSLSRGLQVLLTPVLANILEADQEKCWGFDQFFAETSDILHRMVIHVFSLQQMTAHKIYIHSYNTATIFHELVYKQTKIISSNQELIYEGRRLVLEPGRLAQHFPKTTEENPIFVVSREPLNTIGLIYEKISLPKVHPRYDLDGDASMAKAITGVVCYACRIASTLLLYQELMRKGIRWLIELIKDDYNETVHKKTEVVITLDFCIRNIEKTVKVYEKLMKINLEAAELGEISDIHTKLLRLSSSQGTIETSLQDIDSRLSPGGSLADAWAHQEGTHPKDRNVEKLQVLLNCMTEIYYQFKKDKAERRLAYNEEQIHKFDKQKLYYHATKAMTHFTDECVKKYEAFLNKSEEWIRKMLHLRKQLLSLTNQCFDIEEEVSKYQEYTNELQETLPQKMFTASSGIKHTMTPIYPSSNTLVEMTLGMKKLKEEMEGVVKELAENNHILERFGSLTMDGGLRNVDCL
As to conditions: at 0.1 µM.

The target in test [11] is T2, Serine/threonine-protein kinase TBK1 (Homo sapiens). As to conditions: at 1 µM.
Test [12] deals with T3, Testis-specific serine/threonine-protein kinase 1 (Homo sapiens) (UniProt Q9BXA7).
T3 sequence (whole entry): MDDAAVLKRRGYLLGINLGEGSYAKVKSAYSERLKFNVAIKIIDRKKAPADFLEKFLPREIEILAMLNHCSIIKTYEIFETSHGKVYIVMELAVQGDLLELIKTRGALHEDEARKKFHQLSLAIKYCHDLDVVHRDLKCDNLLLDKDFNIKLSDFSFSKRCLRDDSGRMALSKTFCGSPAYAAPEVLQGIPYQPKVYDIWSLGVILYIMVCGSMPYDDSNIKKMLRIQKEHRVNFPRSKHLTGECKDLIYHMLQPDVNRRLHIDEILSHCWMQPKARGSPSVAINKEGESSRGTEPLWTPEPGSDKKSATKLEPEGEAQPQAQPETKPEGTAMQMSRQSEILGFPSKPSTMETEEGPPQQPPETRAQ
As to conditions: at 0.1 µM.

In test [13] the target is T3, Testis-specific serine/threonine-protein kinase 1 (Homo sapiens). As to conditions: at 1 µM.
The target in test [14] is T4, Testis-specific serine/threonine-protein kinase 2 (Homo sapiens) (UniProt Q96PF2).
T4 sequence (whole entry): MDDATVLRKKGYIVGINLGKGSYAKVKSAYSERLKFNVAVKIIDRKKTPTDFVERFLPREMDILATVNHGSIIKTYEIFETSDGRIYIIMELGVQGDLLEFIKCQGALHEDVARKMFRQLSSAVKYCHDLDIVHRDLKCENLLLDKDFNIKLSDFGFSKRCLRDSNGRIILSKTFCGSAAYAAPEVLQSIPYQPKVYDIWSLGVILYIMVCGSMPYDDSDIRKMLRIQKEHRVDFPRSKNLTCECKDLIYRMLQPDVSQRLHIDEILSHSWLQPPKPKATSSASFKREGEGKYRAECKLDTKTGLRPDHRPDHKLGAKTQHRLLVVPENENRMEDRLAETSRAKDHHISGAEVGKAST
The following applies: at 0.1 µM.

Test [15] deals with T4, Testis-specific serine/threonine-protein kinase 2 (Homo sapiens). As to conditions: at 1 µM.
Test [16] concerns the target Casein kinase I isoform alpha (Homo sapiens) (UniProt P48729). As to conditions: at 0.1 µM.
Test [17] shares this target. As to conditions: at 1 µM.
For test [18], the target named is Casein kinase I isoform gamma-1 (Homo sapiens) (UniProt Q9HCP0). As to conditions: at 0.1 µM.
Casein kinase I isoform gamma-1 (Homo sapiens), sequence (Q9HCP0 whole entry, looked up, canonical isoform): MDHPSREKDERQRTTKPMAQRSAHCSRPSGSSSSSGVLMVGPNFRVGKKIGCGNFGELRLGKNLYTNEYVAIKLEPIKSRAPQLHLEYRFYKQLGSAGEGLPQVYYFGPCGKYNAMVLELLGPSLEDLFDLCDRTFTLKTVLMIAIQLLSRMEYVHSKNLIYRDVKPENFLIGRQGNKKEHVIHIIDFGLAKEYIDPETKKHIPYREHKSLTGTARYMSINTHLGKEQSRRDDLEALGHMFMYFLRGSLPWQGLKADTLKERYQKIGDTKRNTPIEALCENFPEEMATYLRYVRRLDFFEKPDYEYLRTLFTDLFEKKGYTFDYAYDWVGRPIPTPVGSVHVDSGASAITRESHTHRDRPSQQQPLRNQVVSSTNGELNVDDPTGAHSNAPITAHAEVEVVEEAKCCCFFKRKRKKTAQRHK
Test [19] has the same target. The following applies: at 1 µM.
Test [20] has as its target Casein kinase I isoform gamma-2 (Homo sapiens) (UniProt P78368). The following applies: at 0.1 µM.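 Further: values are mean inhibition figures reported as part of the GSK PKIS dataset.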

Casein kinase I isoform alpha (Homo sapiens), sequence (P48729 2-337 limits assumed): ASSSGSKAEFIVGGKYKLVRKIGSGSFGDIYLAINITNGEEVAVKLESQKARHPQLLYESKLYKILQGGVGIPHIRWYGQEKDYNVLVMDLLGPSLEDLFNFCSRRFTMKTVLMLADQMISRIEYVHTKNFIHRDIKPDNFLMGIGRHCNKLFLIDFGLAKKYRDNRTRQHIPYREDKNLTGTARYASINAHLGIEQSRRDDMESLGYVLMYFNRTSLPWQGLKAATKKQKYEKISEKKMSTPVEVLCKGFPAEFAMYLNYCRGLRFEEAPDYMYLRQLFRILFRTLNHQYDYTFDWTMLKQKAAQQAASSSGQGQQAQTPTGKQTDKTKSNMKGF
Serine/threonine-protein kinase pim-2 (Homo sapiens), sequence (Q9P1W9 whole entry, looked up): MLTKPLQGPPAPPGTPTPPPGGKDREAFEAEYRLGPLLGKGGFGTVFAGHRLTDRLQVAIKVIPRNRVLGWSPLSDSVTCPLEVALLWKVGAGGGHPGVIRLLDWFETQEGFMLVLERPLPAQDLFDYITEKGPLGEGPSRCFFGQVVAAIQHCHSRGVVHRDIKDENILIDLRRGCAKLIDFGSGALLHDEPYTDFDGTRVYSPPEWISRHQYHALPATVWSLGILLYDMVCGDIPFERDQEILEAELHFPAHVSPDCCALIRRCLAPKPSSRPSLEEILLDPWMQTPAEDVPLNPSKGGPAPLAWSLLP
Casein kinase I isoform gamma-2 (Homo sapiens), sequence (P78368 whole entry, looked up, canonical isoform): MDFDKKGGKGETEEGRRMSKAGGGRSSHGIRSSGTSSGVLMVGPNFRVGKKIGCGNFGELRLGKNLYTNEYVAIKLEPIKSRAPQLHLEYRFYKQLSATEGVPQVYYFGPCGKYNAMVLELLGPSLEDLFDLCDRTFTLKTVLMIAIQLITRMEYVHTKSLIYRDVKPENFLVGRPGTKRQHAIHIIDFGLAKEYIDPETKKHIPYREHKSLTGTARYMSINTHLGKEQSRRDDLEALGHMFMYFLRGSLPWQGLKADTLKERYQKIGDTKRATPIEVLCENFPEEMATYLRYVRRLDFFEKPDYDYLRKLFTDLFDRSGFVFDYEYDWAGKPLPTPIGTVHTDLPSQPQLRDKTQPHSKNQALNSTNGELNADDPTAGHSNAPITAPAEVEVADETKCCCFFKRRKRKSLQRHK
Serine/threonine-protein kinase SIK2 (Homo sapiens), sequence (Q9H0K1 whole entry, looked up): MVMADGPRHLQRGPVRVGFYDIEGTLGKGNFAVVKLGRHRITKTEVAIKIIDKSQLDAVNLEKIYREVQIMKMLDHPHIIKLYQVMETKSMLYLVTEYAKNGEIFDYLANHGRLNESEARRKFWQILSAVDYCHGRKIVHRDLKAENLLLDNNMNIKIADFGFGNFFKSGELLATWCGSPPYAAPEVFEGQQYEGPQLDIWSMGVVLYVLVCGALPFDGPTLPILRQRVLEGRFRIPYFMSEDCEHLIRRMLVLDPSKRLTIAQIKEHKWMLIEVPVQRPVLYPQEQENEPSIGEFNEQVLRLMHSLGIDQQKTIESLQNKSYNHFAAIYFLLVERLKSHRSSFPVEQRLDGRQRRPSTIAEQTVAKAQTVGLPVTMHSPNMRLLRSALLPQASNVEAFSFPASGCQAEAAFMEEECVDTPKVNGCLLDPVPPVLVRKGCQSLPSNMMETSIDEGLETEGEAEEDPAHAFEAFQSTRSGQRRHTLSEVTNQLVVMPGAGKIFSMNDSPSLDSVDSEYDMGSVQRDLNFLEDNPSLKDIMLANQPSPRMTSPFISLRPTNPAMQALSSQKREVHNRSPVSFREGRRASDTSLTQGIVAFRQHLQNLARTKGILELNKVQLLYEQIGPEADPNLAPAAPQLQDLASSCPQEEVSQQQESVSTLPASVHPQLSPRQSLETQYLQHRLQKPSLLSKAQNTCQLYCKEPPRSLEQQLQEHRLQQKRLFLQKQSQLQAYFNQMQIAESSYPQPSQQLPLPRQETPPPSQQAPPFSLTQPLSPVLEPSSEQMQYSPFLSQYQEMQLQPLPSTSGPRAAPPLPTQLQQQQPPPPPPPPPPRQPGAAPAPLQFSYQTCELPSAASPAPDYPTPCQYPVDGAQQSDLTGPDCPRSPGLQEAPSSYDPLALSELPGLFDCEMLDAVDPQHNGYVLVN

As to `Cc1ccc2c(-c3ccnc(Nc4cccc(C(F)(F)F)c4)n3)c(-c3ccccc3)nn2n1`, the inhibition in [1] is -0.7%; in test [2], 0.5%; in test [3] it was 1.85%; in [4], 1.8%; in [5], 1.94%; in test [6], 6.3%. Also, the inhibition was 15.8% in [7]; 1.03% in [8]; 9.81% in test [9]; 3.23% in test [10]; 4.86% in test [11]; 3.88% in [12]. Besides, the inhibition in [13] came to 4.11%; in test [14], 1.4%; in [15], 2.15%; in [16], 15.3%; in test [17], 59.2%; in test [18], 5%. Moreover, the inhibition in test [19] was found to be 14%; in test [20], 3.82%.

Consider `COc1cc(/C=N/Nc2ncnc3c2cnn3C(C)C)ccc1O`, for which the inhibition is 4.35% in [1]; 1.2% in [2]; 7.74% in [3]; 0.1% in test [4]; 0.02% in test [5]; 2.84% in test [6]. Further, the inhibition in test [7] was determined as 14.5%; in test [8], 2.78%; in test [9] it was 23.1%; in test [10], 2.37%; in test [11] it was 6.12%; in test [12], 1.68%. Further, the inhibition in [13] was 1.76%; in test [14] it was 0.77%; in test [15], 1.4%; in test [16], -0.04%; in test [17] it was 0.99%; in [18], 1.74%. For the same molecule, the inhibition in test [19] came out at 3.2%; in test [20] it was 1.49%.

On to `COc1cccc(-n2ncc3c(N/N=C/c4ccc(S(C)(=O)=O)cc4)ncnc32)c1`, for which the inhibition was -2.5% in [1]; 0.09% in test [2]; 2.23% in [3]; 0.26% in test [4]; 0.26% in test [5]; 4.24% in test [6]. Besides, the inhibition worked out at 26% in test [7]; 19.1% in [8]; 29.9% in test [9]; 8.06% in [10]; 7.99% in test [11]; 1.1% in test [12]. Also, the inhibition in test [13] is -0.61%; in [14] it was 0.93%; in [15], 0.31%; in [16], 2.28%; in test [17], 5.91%; in [18], -2.52%. The inhibition in test [19] was -0.99%; in test [20] it was -2.87%.

Turning to `NS(=O)(=O)c1ccc(-c2cc3ccncc3cc2OCc2ccccc2)cc1`, the inhibition was -1.33% in test [1]; -0.2% in test [2]; 1.38% in [3]; 0.82% in test [4]; 1.86% in [5]; 4.35% in [6]. Besides, the inhibition was determined as 10.3% in [7]; 6.46% in test [8]; 4.1% in [9]; 5.88% in [10]; 2.74% in [11]; 3.43% in test [12]. For the same molecule, the inhibition in [13] is 3.97%; in [14], 2.95%; in test [15], 2.52%; in test [16], 4.76%; in [17], 3.35%; in test [18], 2.57%. Besides, the inhibition in test [19] is 3.44%; in [20] it was 1.61%.

On to `Cc1ccc(O)cc1Nc1ccnc2ccc(S(C)(=O)=O)cc12`, for which the inhibition is 0.8% in test [1]; 0.69% in test [2]; 1.04% in [3]; 2.48% in [4]; 2.77% in test [5]; 47.2% in test [6]. Besides, the inhibition in test [7] is 89.6%; in [8], 15.8%; in test [9] it was 52.6%; in [10], 2.4%; in [11], 9.14%; in [12] it was 3.95%. In addition, the inhibition is 4.63% in test [13]; 2.41% in [14]; 3.33% in test [15]; 11.9% in [16]; 43.8% in [17]; 4.05% in test [18]. The inhibition in test [19] came to 7.45%; in [20], 4.13%.
